The campaign covered roughly 53,000 compounds. About 900 (1.7%) showed an effect of 50% or more. This excerpt belongs to a sample that is enriched for strong results.
These molecules were tested on Mycobacterium tuberculosis (assay: Cornell - Phenotypic assay to identify agents that inhibit growth of Mycobacterium tuberculosis). Conditions: 10 mM as filed; unlikely as a test dose.
Type: functional
Parameters: scale not given: direction of the effect not stated beside the values

| Compound | Percent Effect |
| --- | --- |
| NC(=O)CN1CCCC(c2cncc(Nc3ncccn3)n2)C1 (configuration not stated) | 28.6% |
| O=C(C1CCC1)N1CCCn2nc(CNc3ncccn3)cc2C1 | 5.205% |
| CC(Cn1ccnc1)NCc1csc2c1CCCC2 (configuration not stated) | 52.3% |
| CCOc1ccccc1C1=CCN(C(=O)C2CCN(C)C(=O)C2)CC1 (configuration not stated) | -20.28% |
| CN(C)C(=O)Cc1ccccc1NCc1cc(C#N)ccc1F | 3.977% |
| Cc1cccc(-c2nccnc2C2CCN(C)CC2)c1C | -15.39% |
| Cc1ccc(NCc2cccc3cn[nH]c23)cc1OC1CCOC1 (configuration not stated) | 50.19% |
| CC(=O)Nc1nc(C(=O)NCc2ccc(N3CCCC3)nc2)cs1 | -0.1463% |
| C=C/C=c1\c(=C/C)oc2c(NCc3ccccc3)ncnc12 | 8.559% |
| O=C(CNc1cc(-n2cnnn2)ccc1F)NCc1ccccc1 | 76.98% |
| CCc1ncnc(N2CCOCC2C2CC2)c1F (configuration not stated) | 0.2478% |
| Cc1cnn(CCNCc2csc(COc3ccccc3)n2)c1 | 79.25% |
| COc1cccc(CC(C)NC(=O)NC(C)C)c1 (configuration not stated) | 44.88% |
| CCNC(=O)N(Cc1cccc(OC)c1)C1CCC(O)CC1 (configuration not stated) | 21.75% |
| Cn1ccc(-c2cc(C(=O)N3CCC(O)CC3)c3ccccn23)n1 | -33.58% |
| CCc1nnc2n1CCN(Cc1nnc(-c3occc3C)o1)C2 | -3.481% |
| Cn1cc(-c2ccc(C3CCCCN3Cc3cccnc3)cn2)cn1 (configuration not stated) | 36.92% |
| Cc1c(OCC(=O)NCc2ccccc2)c(=O)ccn1C | 2.776% |
| CCc1cc(N(C)CCC(O)c2ccccc2)n2nccc2n1 (configuration not stated) | -53.72% |
| COCC1CN(Cc2ccc(F)cc2)Cc2nn(C)cc21.O=C(O)C(F)(F)F (configuration not stated) | 21.43% |
| CC(Cn1cc(Cl)cn1)C(=O)Nc1ccc(CN2CCCCCC2)cc1 (configuration not stated) | -18.96% |
| c1cc(-c2c[nH]nc2C2CCCCC2)nc(N2CCCCCC2)n1 | 77.63% |
| COc1cc(C)cc(OC)c1C(C(=O)O)N(C)Cc1c(C)nn(C)c1C (configuration not stated) | 1.527% |

| Compound | Percent Effect |
| --- | --- |
| O=S(=O)(NC1CCCCC12OCCO2)c1cc(Cl)cc(Cl)c1 (configuration not stated) | 16.3% |
| CCOc1cc(C(=O)N2CCCC(c3noc(C)n3)C2)ccc1OC (configuration not stated) | 13.87% |
| Cc1cnn(CC2CN(CC(=O)N(C)Cc3cnn(C)c3)CCO2)c1 (configuration not stated) | -28.01% |
| COc1ccc(-n2c(SC)nc(O)c(Cc3ccccc3)c2=O)cc1 | 13.52% |
| CCc1cc(NC(=O)C(c2cccc(F)c2)N2CCOCC2)[nH]n1 (configuration not stated) | -14.2% |
| Cc1nn(CC(C)C)c(N(C)C)c1CNCCCNS(C)(=O)=O | 49.77% |
| Cc1nc(NCC2CC2)nc2c1COCC21CCN(CC(=O)N(C)C)C1 (configuration not stated) | -16.56% |
| CCOc1ccc(NC(=O)N2CCC(n3cncn3)CC2)cc1Cl | -30.56% |
| O=C(CNc1cc2c(cc1Cl)OCCCO2)NCc1ccc(F)cc1 | -2.409% |
| COCCn1cncc1CN1CCCC(C)(c2ccccc2)C1 (configuration not stated) | 16.9% |
| CC(=O)N1CCC(CSCc2ccco2)CC1 | 7.881% |
| Cc1cc(N2CCC(CO)(CC3CCCCO3)CC2)c2ccccc2n1 (configuration not stated) | 0.8134% |
| Cc1nccc(-c2cccc(NCC(=O)N3CCOCC3)c2)n1 | 9.914% |
| O=C(NCc1ccccc1CN1CCOCC1)c1ccc(Br)cc1F | 8.243% |
| Cc1cnn(C2CN(Cc3nc(C(C)(C)C)no3)C2)c1 | -9.455% |
| CCOCC(=O)Nc1ccc(N2CCSCC2)cc1C | 35.44% |
| c1cnc(N2CCOCC3(CCCN(c4nncs4)C3)C2)cn1 (configuration not stated) | -8.424% |
| COc1cc2nc(NCc3ccc(C)nc3)nc(N)c2cc1OC | 50.73% |
| CCOCC1CN(Cc2ccncc2)Cc2nn(C)cc21.O=C(O)C(F)(F)F.O=C(O)C(F)(F)F (configuration not stated) | 12.3% |
| O=S(=O)(NC1CCCCC12OCCO2)c1cc(F)cc(F)c1 (configuration not stated) | 56.69% |
| CC(C)OCCC(=O)NCCc1csc(N2CCCC2)n1 | -16.85% |
| CCCn1nnc(NCc2ccc(-c3ccc(Br)cc3)o2)n1 | 31.95% |
| Cc1cc(N2CCSCC2)ccc1NC(=O)N(CCO)C1CC1 | 109.4% |

| Compound | Percent Effect |
| --- | --- |
| CCN(Cc1ccc2c(c1)OCCO2)S(=O)(=O)N(C)C(C)C | 54.92% |
| Cc1ccc(-c2nnc(C(C)NCCn3cc(C)cn3)o2)cc1 (configuration not stated) | -4.1% |
| Cc1cc(O)cc(C2CCCN2C(=O)c2ccncc2)n1 (configuration not stated) | 3.916% |
| OCCNc1nccc(-c2cn3nccc3nc2C2CCCCC2)n1 | 15.49% |
| C1CCN(CCN2CCCCC2C2OCCO2)CC1 (configuration not stated) | 10.52% |
| NC(=O)C1CN(C(=O)Nc2ccccc2SC2CCCC2)CCO1 (configuration not stated) | 18.89% |
| CC(C)c1ccc(NS(=O)(=O)CC2=NC(=O)n3cccc3C2=O)cc1 | 59.8% |
| CCc1c(C)nc(SCc2ccccn2)[nH]c1=O | 11.8% |
| COc1cc2ncn(Cc3ncc[nH]3)c(=O)c2cc1OC | 6.69% |
| O=C1CCC(=O)N1CCOc1nc(-c2ccccc2Cl)no1 | 8.319% |
| CCCNC(=O)NC(=O)CNC(C)(C)c1ccc2c(c1)OCO2 | 0.4574% |
| CCCn1cc(-c2ccnc(NC3CCc4ccccc43)n2)c(C)n1 (configuration not stated) | 36.22% |
| CCCN(C(=O)c1cccnc1)c1nc2c(s1)CCc1c-2cnn1C | 30.71% |
| COCCNC(=O)c1c(-n2cnnn2)sc2c1CCCC2 | 24.57% |
| Cc1nc[nH]c1CN1CCCN(c2nc3ccccc3s2)CC1 | 3.174% |
| Cc1cccc(NC2CCN(C(=O)Nc3cccc4[nH]ccc34)CC2)n1 | 103.5% |
| CCn1cc2c(n1)CN(Cc1sccc1C)CC2COCC1CC1.O=C(O)C(F)(F)F (configuration not stated) | 57.43% |
| COCc1nc2cc(NCc3csc(C)n3)ccc2o1 | 107.6% |
| CCC1CCCCCN1C(=O)c1cc(C#N)c(SC)[nH]c1=O (configuration not stated) | -5.356% |
| Cn1cc(CN2CCCCC2c2ccc(-c3cnn(C)c3)nc2)cn1 (configuration not stated) | 0.8308% |
| CCOCCN(C)C(c1cccnc1)c1ccc(F)cc1F (configuration not stated) | 14% |
| CCNc1cc2c(nn1)CCN(C(=O)C1Cc3ccccc3S1)C2 (configuration not stated) | 12.56% |
| CC(C)C(NC(=O)c1nc(N2CCOCC2)ncc1Cl)c1cccs1 (configuration not stated) | 19.79% |

| Compound | Percent Effect |
| --- | --- |
| Cc1cc(C(F)F)nn1C(C)C(=O)NCc1ncc[nH]1 (configuration not stated) | 51.24% |
| CCOc1ccc(NC(=O)c2[nH]c(C)cc2C)cc1CO | 102.6% |
| CC(C)C[C@H](N)COc1cccc(F)c1Oc1ccccc1 | 5.347% |
| Cc1cc(N[C@H]2CCCN(Cc3ccccc3)C2)n2nc(C)cc2n1 | -6.549% |
| CCc1ncc2c(n1)CN(Cc1nc(-c3cccs3)no1)CC2 | 23.26% |
| CCOc1cc([C@@H]2N[C@H](c3nccs3)Cc3ccsc32)ccc1OC | 39.28% |
| Cc1cc2ccccc2n1CCC(=O)N1CCN(C)CC1C(N)=O (configuration not stated) | 81.47% |
| COc1ncc(C(=O)NCc2ccc(Br)cc2)cn1 | 25.41% |
| NC(=O)c1c(-c2ccc(Cl)cc2)csc1NC(=O)CCC(=O)O | -1.119% |
| Cc1cc(CNc2cc(Cl)ccc2Cl)no1 | 51.97% |
| CCCc1nc(N2CCCCC2)c2c(n1)c(C)nn2CC | -11.73% |
| CC(NC(=O)NCc1ccccc1F)(C(=O)O)c1ccco1 (configuration not stated) | -0.26% |
| Cc1nn(C)cc1NC(=O)CC1CCN(C(=O)Cc2ccccc2)CC1 | -9.652% |
| O=C(N1CCOCC1)n1cnc2ccccc21 | 14.08% |
| O=C1CN(C(=O)C2CN(c3ccccc3)CCO2)CCN1 (configuration not stated) | 14.68% |
| O=C(c1nc(Cc2c[nH]c3ccccc23)no1)N1CCCCC1 | -4.941% |
| Cc1nn(C)cc1-c1cc(C(F)(F)F)n(CCCN)n1 | -15.46% |
| Cl.O=C(CN1CCCC1)Nc1c2c(cc3c1CCC3)CCC2 | 40.53% |
| COCC(=O)N1C[C@@H]2OCCN(Cc3c(C)noc3C)[C@@H]2C1 | -0.2298% |
| Cc1ccccc1CC(=O)N1CCCn2cncc2C1 | -17.85% |
| CC(Oc1cc(Cl)cc(Cl)c1)C(=O)NCCOCC(N)=O (configuration not stated) | -19.42% |
| Cc1cc(C)c2[nH]c(=O)c(CN3CCCC4(C3)CN(C)C(=O)O4)cc2c1 (configuration not stated) | 65.13% |
| O=C(Nc1c(F)cccc1F)N1CC(c2nc(C3CC3)no2)C1 | 10.47% |

| Compound | Percent Effect |
| --- | --- |
| Cc1ccc(CN(CCCn2ccnc2)Cc2ccccc2O)s1.O=C(O)CC(O)(CC(=O)O)C(=O)O | -13.23% |
| CN(C)[C@@H]1CN(Cc2ccccc2O)C[C@H]1c1cn(C)c2ccccc12.Cl | 107.3% |
| O=C(c1cc(C2CC2)n[nH]1)N1C[C@H]2CC[C@](O)(c3ccccc3F)[C@H]2C1 | 50.52% |
| Cc1noc(C)c1CN(C)Cc1csc(-c2ccc(F)cc2)n1 | 39.26% |
| Cc1noc(C)c1CNC(=O)Nc1ccc(N2CCSCC2)cc1 | 104.5% |
| O=C(Nc1cnn(-c2ccccc2Cl)c1)N[C@@H]1C=C[C@H](CO)C1 | 52.75% |
| Cc1ccc(S(=O)(=O)N(C)CC(N)=O)c(Cl)c1 | 18.08% |
| CCC(CN1CCCCC1)NC(=O)C1(c2cccc(F)c2)CC1.O=C(O)CC(O)(CC(=O)O)C(=O)O (configuration not stated) | 45.73% |
| Cc1noc(CCCNC(=O)CNC(=O)c2cc3ccccc3[nH]2)n1 | 17.25% |
| CCOCc1cccc(NC(=O)C2COCCO2)c1 (configuration not stated) | -0.8336% |
| COCc1cc(CNCc2c(C)n(CC(N)=O)c3ccccc23)n[nH]1 | 35.48% |
| CCOC(C)c1nc(Cn2cc(-n3cccc3)cn2)cs1 (configuration not stated) | 56.69% |
| CC(C)(C)OC(=O)N1CCn2c(nnc2C2CCCNC2)C1 (configuration not stated) | -27.32% |
| Cn1c(CN2CCN(CC3CCCO3)CC2)nc2ccccc21 (configuration not stated) | 22.41% |
| Cc1cn2c(n1)CCC(NC(=O)CNS(C)(=O)=O)C2 (configuration not stated) | -12.28% |
| CCOCCC1(CNC(=O)c2ccsc2)CCC1 | 23.41% |
| Cc1nn(CCCNC(=O)C2CCN(S(C)(=O)=O)CC2)cc1Br | 34.63% |
| O=C(CCc1nnc(-c2ccsc2)o1)NCC1CCN(C2CC2)C1 (configuration not stated) | -9.076% |
| Cc1cc(C(=O)N(CC(F)(F)F)C2CCOCC2)c(C)o1 | 51.1% |
| CC1CCN(Cc2ccccc2CNC(=O)C2CNC(=O)N2)CC1 (configuration not stated) | -0.9762% |

— ChEMBL document CHEMBL3988442, “University of Dundee, Small-Polar-MMV Screening Library” (2021)
